Potency and outcome data for 22 compounds are collected here from PubChem BioAssay (Tox21).

Structures are written as SMILES. Inconclusive results are not listed. Calls of active or inactive are those of the source. Unless noted, calls come from the whole dose curve; as a rule, active = well fitted curve in the direction sought with a large enough effect in the repeat runs; inconclusive = weak or mixed curves; inactive = no such curve, though single readings can be large; an effect the other way counts as inactive or inconclusive.

Assay [1] is described as follows: qHTS assay for small molecule agonists of the p53 signaling pathway (AID 651631; calls by dose curve; note: nearly all actives have a fitted effect of over 15% in size; note: potency is the fitted concentration of half-maximal effect). The method in brief: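 HCT-116 cells carrying a beta-lactamase reporter under p53 response elements were dosed with compound for 16 h at 37 °C. LiveBLAzer B/G FRET substrate was then added for 2 h at room temperature, and fluorescence intensity was read to detect pathway agonism.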
(In general: In qHTS, concentration-response curves come from the screen itself.)

The nature of assay [2]: qHTS assay for small molecules that induce genotoxicity in human embryonic kidney cells expressing luciferase-tagged ATAD5 (AID 651632). Note: nearly all actives have a fitted effect of over 15% in size. In short, it runs like this:
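Cells were seeded at 2,000 per well, dosed with compound, and incubated 16 hr at 37C in 5% CO2. Luciferase activity was then quantified after a 30 min room-temperature incubation with Amplite.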

A short description of assay [3]: qHTS assay for small molecule agonists of the p53 signaling pathway - cell viability (AID 651633; calls by dose curve; note: nearly all actives have a fitted effect of over 30% in size; note: potency is the fitted concentration of half-maximal effect). The method in brief:
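p53RE-bla cells, seeded at 4,000 per well and rested 5 h at 37 C/5% CO2, received compounds in DMSO for 16 h at 37 C. CellTiter-Glo was then added, and luminescence was read after 30 min at room temperature to gauge cytotoxicity.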

Assay [4] is described as follows: qHTS assay for small molecules that induce genotoxicity in human embryonic kidney cells expressing luciferase-tagged ATAD5 - cell viability (AID 651634; calls by dose curve; note: nearly all actives have a fitted effect of over 25% in size; note: potency is the fitted concentration of half-maximal effect). The method in brief: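 Cells (HEK293T, luciferase-tagged ATAD5) are seeded at 2,000 per well, dosed with compound or DMSO vehicle, and incubated 15.5 hr at 37C and 5% CO2. CellTiter-Fluor is added for 30 min before fluorescence is measured.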

Assay [5] can be described thus: qHTS assay for small molecule disruptors of the mitochondrial membrane potential - cell viability (AID 720634; calls by dose curve;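 note: human HepG2 liver cancer cells; series mostly up to about 83 µM; nearly all actives have a fitted effect of over 20% in size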). In short, it runs like this: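 Cytotoxicity was measured by ATP quantitation in HepG2 wells that had first been treated with compound for 1 hr and stained with m-MPI dye; CellTiter-Glo incubation was 30 min at room temperature.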
Assay [6] can be described thus: qHTS assay to test for compound auto fluorescence at 590 nm (red) in HepG2 cells (AID 720674). In short, it runs like this:
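Compound auto-fluorescence is scored relative to Rose Bengal sodium, measured at 540/590 nm in live HepG2 cultures after 1 hr compound contact (37 C, 5% CO2).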

The nature of assay [7]: qHTS assay to test for compound auto fluorescence at 535 nm (green) in HepG2 cells (AID 720675).
A short description of assay [8]: qHTS assay to test for compound auto fluorescence at 460 nm (blue) in HEK293 cells (AID 720678). Note: potency is the fitted concentration of half-maximal effect. The method in brief:
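Triamterene serves as the blue fluorophore standard. Compound signal at 405/460 nm is read in HEK293 wells (2,000 cells, 10% dialyzed FBS) after overnight treatment at 37C.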

Assay [9] in a line: qHTS assay to test for compound auto fluorescence at 590 nm (red) in HEK293 cells (AID 720679). In short, it runs like this: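 We plated HEK293 cells in 10% dialyzed FBS medium, let them adhere for 4-5 hr, then added 23 nL compound. Overnight at 37C and 5% CO2 preceded fluorescence measurement at 540/590nm.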
A short description of assay [10]: qHTS assay for small molecule disruptors of the mitochondrial membrane potential (AID 720635). Note: potency is the fitted concentration of half-maximal effect. In short, it runs like this:
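HepG2 cells (2,000/well) attached overnight at 37C, then took compound for 1 hr at 37C, 5% CO2. Mito-MPS dye was added for 30 min; fluorescence was read at 490/535 nm (monomers) and 540/590 nm (aggregates).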
Tags give direction and shape of the fitted curve or compound fluorescence and quenching.

As to `NC(=O)CC[C@@H]1NC(=O)[C@H](Cc2ccccc2)NC(=O)[C@H](Cc2ccc(O)cc2)NC(=O)[C@@H](N)CSSC[C@@H](C(=O)N2CCC[C@H]2C(=O)N[C@@H](CCCN=C(N)N)C(=O)NCC(N)=O)NC(=O)[C@H](CC(N)=O)NC1=O`, the Potency result in assay [1], in assay [2], in [3], in assay [4], in assay [5] and in assay [7] was “inactive” each time. For the same compound, the Potency entry in assay [8] is “inactive”. Besides, the result in assay [6] and in assay [9] was inactive.

As to `CN[C@@H]1[C@@H](O[C@H]2O[C@H](CO)[C@@H](N)[C@H](O)[C@H]2O)O[C@H]2C[C@@H](N)[C@@H](O[C@H]3[C@H](O)[C@@H](O)[C@H](N)C[C@@H]3N)O[C@@H]2[C@@H]1O`, the Potency result in [1], in [2], in [3], in [4], in assay [5] and in assay [7] was “inactive” throughout. Besides, the Potency result in assay [8] was “inactive”. For the same compound, the call in [6] and in assay [9] was inactive.

For `O=C1OC(=O)c2cc(-c3ccc4c(c3)C(=O)OC4=O)ccc21`, the Potency entry in assay [1], in assay [2], in assay [3], in [4], in assay [5] and in [7] was “inactive” in each case. Besides, the Potency entry in assay [8] was “inactive”. The outcome in assay [6] and in [9] was inactive.

As for `c1ccc(-c2ccc(C(c3ccccc3)n3ccnc3)cc2)cc1` (configuration not stated), the Potency in [1] was 29.8 µM (active). Further, the Potency result in assay [2], in assay [4], in [5], in [7] and in assay [8] was “inactive” each time. The compound was called inactive in [9].

As for `CCCCCCCCCCCC[n+]1ccc2ccccc2c1`, the Potency in assay [1] was 26.6 µM (active); in [3], 29.8 µM (active); in assay [4], 7.5 µM (active); in [10], 2.98 µM (active). Also, the Potency entry in assay [5], in [7] and in assay [8] was “inactive” each time. The compound was classed as inactive in assay [6] and in [9].

As to `CCC1OC(=O)C[C@@H](O)[C@H](C)[C@@H](O[C@@H]2O[C@H](C)C[C@H](N(C)C)[C@H]2O)[C@@H](CC=O)C[C@@H](C)C(=O)/C=C/[C@]2(C)OC2C1C` (some centres not stated), the Potency in assay [1] was 29.8 µM (active). Further, the Potency entry in assay [3], in assay [4], in assay [5], in assay [10], in assay [7] and in assay [8] was “inactive” throughout. The call in assay [6] and in assay [9] was inactive.

`COc1ccc(/C=C/C(=O)Nc2ccccc2C(=O)O)cc1OC`: the Potency result in assay [1], in assay [3], in [4], in assay [5], in [7] and in assay [8] was “inactive” throughout. The compound was classed as inactive in assay [6] and in assay [9].

For `c1ccc2c(c1)OCC(CN1CCCCC1)O2` (configuration not stated), the Potency result in [1], in [3], in [4], in assay [5], in assay [10] and in assay [7] was “inactive” throughout. Further, the Potency result in assay [8] is “inactive”. Further, the compound was classed as inactive in assay [6] and in assay [9].

For `CC(C)(S)C(=O)N[C@@H](CS)C(=O)O`, the Potency result in [1], in [3], in assay [4], in assay [5], in assay [10] and in assay [7] was “inactive” throughout. In addition, the Potency entry in [8] was “inactive”. Moreover, the compound was called inactive in assay [6] and in assay [9].

As to `Oc1ccc(Cl)c2c1CCC2`, the Potency entry in assay [1], in assay [3], in assay [4], in assay [5], in [7] and in assay [8] was “inactive” throughout. The result in assay [6] and in [9] was inactive.

Take `Cc1cc(-c2ccc(N=Nc3ccc4c(S(=O)(=O)O)cc(S(=O)(=O)O)c(N)c4c3O)c(C)c2)ccc1N=Nc1ccc2c(S(=O)(=O)O)cc(S(=O)(=O)O)c(N)c2c1O`: the Potency result in assay [1], in [3], in assay [5] and in assay [8] was “inactive” each time. The Potency in [4] is 13.3 µM (active). Moreover, the compound was classed as inactive in assay [6] and in [9].

On to `O=C1OC(O)C(C(Cl)Cl)=C1Cl` (configuration not stated), for which the Potency was 14.1 µM (active) in assay [1], 15.8 µM (active) in [3] and 63 µM (active) in [10]. The compound was classed as inactive in assay [6] and in assay [9]. In addition, the Potency entry in assay [7] and in assay [8] was “inactive” each time.

In the case of `NC(=O)c1cc[n+](CC2=C(C(=O)O)N3C(=O)[C@@H](NC(=O)C(c4ccccc4)S(=O)(=O)[O-])[C@H]3SC2)cc1` (some centres not stated), the Potency result in assay [1], in assay [3], in assay [4], in assay [5], in [7] and in [8] was “inactive” throughout. Further, in assay [9], the outcome was inactive.

Turning to `CCCC(CCC)C(=O)OC1C[C@H]2CC[C@@H](C1)[N+]2(C)C` (some centres not stated), the Potency entry in assay [1], in [3], in assay [4], in assay [5], in [7] and in [8] was “inactive” each time. Besides, the result in assay [6] and in assay [9] was inactive.

Regarding `CC[C@@H](C)[C@H](N)C(=O)O`, the Potency entry in [1], in assay [3], in assay [4], in [5], in assay [10] and in [7] was “inactive” throughout. Besides, the Potency result in assay [8] was “inactive”. Further, the compound was called inactive in assay [6] and in assay [9].

In the case of `COc1cc(NS(C)(=O)=O)ccc1Nc1c2ccccc2nc2ccccc12`, the Potency was 1.68 µM (active) in assay [1], 18.8 µM (active) in assay [3], 8.8 µM (active) in [10] and 11.2 µM [fluorescent] (active) in assay [8]. For the same compound, the Potency entry in [5] and in assay [7] was “inactive” in each case. Besides, the result in assay [6] and in assay [9] was inactive.

As to `CCCOC(=O)c1ccc(O)cc1`, the Potency entry in assay [1], in assay [2], in assay [3], in assay [4], in [7] and in assay [8] was “inactive” in each case. The call in assay [6] and in assay [9] was inactive.

`CCOc1ccc(NC(=S)Nc2ccc(OCC)cc2)cc1`: the Potency entry in [1], in assay [3], in [4], in [5], in [7] and in [8] was “inactive” each time. The Potency in assay [10] was 11.9 µM (active). Also, the call in assay [6] and in [9] was inactive.

As to `CC(C)NCC1CCc2cc(CO)c([N+](=O)[O-])cc2N1` (configuration not stated), the Potency entry in assay [1], in assay [3], in [4], in [5], in [10] and in [7] was “inactive” each time. Besides, the Potency result in assay [8] was “inactive”. Also, the outcome in [6] and in [9] was inactive.

Consider `O=C(O)C[C@H](O)C[C@H](O)/C=C/c1c(C2CC2)nc2ccccc2c1-c1ccc(F)cc1`, for which the Potency result in [1], in assay [4], in [5], in assay [7] and in assay [8] was “inactive” in each case. In addition, the result in assay [6] and in assay [9] was inactive.

As for `N[C@H](C(=O)O)[C@@H]1CC(Cl)=NO1`, the Potency in [1] is 2.98 µM (active); in assay [3] it was 13.3 µM (active). The Potency entry in assay [4], in assay [5], in assay [7] and in [8] was “inactive” in each case. Also, the compound was classed as inactive in assay [6] and in assay [9].

For the compound `COc1c(O)cc2c(c1O)[C@@H]1O[C@H](CO)[C@@H](O)[C@H](O)[C@H]1OC2=O`, the Potency entry in [1], in assay [3], in assay [4], in assay [5], in assay [10] and in [7] was “inactive” in each case. The Potency result in assay [8] is “inactive”. For the same compound, the compound was classed as inactive in assay [6] and in [9].
